Compound activity deposited in PubChem BioAssay by National Center for Advancing Translational Sciences (NCATS).
Sm TGR block = inhibitors of Schistosoma mansoni thioredoxin glutathione reductase; 360,000 tested, 3% active; Q962Y6; AID 485364; Potency, µM (titrated, usually from 114 µM), for the others: at the top dose activity change, negative = inhibition, actives largely listed as inhibitors; purified TGR, DTNB reduction, TNB absorbance 405 nm; further: potency means the concentration at half of the fitted maximal effect; on the % scale 0 is the no-effect control and ±100 the full control effect; nearly all actives have a fitted effect of over 60% in size
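First, TGR (20 nM dispensed) and NADPH were mixed with compound. Second, a 15 min room-temperature incubation followed. Third, further NADPH and then DTNB were added to start the reaction. Finally, TNB absorbance was monitored kinetically.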
Shiga inhibitor = blocks Shiga toxin action in Vero cells | Vero cells, Shiga toxin protein synthesis inhibition reporter | 290,000 tested, 9.2% active | inhibition, % at 38.7 µM; in the data active means inhibition mostly above about 28%, no sharp cut-off; inactive means mostly below about 43%; further: 0% is about no effect
Pf growth 96h = P. falciparum growth inhibition at 96 hours | P. falciparum luciferase reporter growth, 96 h | Potency, µM (highest dose often 28.7 µM), without a hit: top-dose activity change, negative = inhibition, actives largely listed as inhibitors | 320,000 tested, 6.9% active | AID 504834; further: potency means the concentration at half of the fitted maximal effect; on the % scale 0 is the no-effect control and ±100 the full control effect
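P. falciparum expressing integrated firefly luciferase grown in erythrocytes (2% hematocrit, 0.05% parasitemia final) with compounds for 96 hours at 37 C, 5% CO2. Growth inhibition read as loss of luminescence after adding luciferase detection reagent.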
NS1 inh = influenza NS1 inhibition; Potency, µM (series often up to 46.1 µM), for the others: at the top dose activity, positive = more growth; 270,000 tested, 0.4% active; AID 2326; calls by dose curve; further: potency means the concentration at half of the fitted maximal effect; actives are rising curves; nearly all actives have a fitted effect of over 50% in size
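Read-out: OD600 growth recovery of NS1-expressing budding yeast. Cells grown overnight at 30C in -URA glucose medium, washed, resuspended and diluted 1:100 in 2% galactose assay medium, pH 6.0. Same strain lacking NS1 served as positive control.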
Cycloheximide cs = affects cycloheximide protein synthesis inhibition readout, counter-screen; 300,000 tested, 12% active; max response, %; cell reporter, cycloheximide protein synthesis inhibition counterscreen; AID 2314; in the data active means max response mostly above about 13%, no sharp cut-off; inactive means mostly below about 14%; further: read at 38.3 µM for the half of the compounds with a filed dose; 0% is about no effect
Pf growth 48h = inhibits P. falciparum growth in the first generation, 48 h | P. falciparum luciferase growth in erythrocytes, 48 h | Potency, µM (top dose mostly 28.7 µM), inactives show at the highest dose activity change, negative = inhibition, usual class: inhibitors | 310,000 tested, 5.9% active; further: potency means the concentration at half of the fitted maximal effect; on the % scale 0 is the no-effect control and ±100 the full control effect
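Here the parasites carry a stable luciferase gene and grow inside erythrocytes in Albumax-based RPMI medium with compound for one erythrocytic cycle. Activity is scored as loss of luminescent signal.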
* = called active by the depositor; i = inactive; u = inconclusive; x = not tested or not shown; [ ] = another dose, or the depositor's remark. Compounds with a hit are over-represented: about 21% of the library has one in this group of screens. Unless noted, the call rests on the fitted dose curve; in most records, active means well fitted curve in the direction sought with a large enough effect; inconclusive means small, poorly fitted or top-dose-only effect, or another doubt; inactive means no such curve, though single readings can be large; an effect the other way counts as inactive or inconclusive.

SMILES | Sm TGR block | Shiga inhibitor | Pf growth 96h | NS1 inh | Cycloheximide cs | Pf growth 48h
Cc1cc(NS(=O)(=O)c2ccc(NC(=O)/C=C/c3ccc(C)o3)cc2)nc(C)n1 | 3.2µM* | 4 | 7.4µM* | 10% | 1 | 14%
Cc1nc(NCCOc2ccccc2)sc1C(=O)Nc1ccccc1 | -1% | 92* | 66% | -11% | 59* | 68%
CN(CCC1CCOCC1)C(=O)C1CCC(=O)N(CCc2cccc(F)c2)C1 (centres undefined) | 0% | -12 | 15µM* | -1% | 10 | -6%
[O-]/[N+](=C\c1ccccc1)[C@@H]1CCCC[C@@H]1/[N+]([O-])=C/c1ccccc1 | -3% | -17 | 30% | 2% | -5 | 18%
C=CCNC(=O)CN1CCN(C(c2ccccc2)c2ccccc2)CC1 | -14% | -9 | 13µM* | -9% | -2 | u
COc1ccc(/C=C/C(=O)N(C(C)C)C(C)C)cc1Br | -3% | 51* | u | -12% | 24* | 6.6µM*
O=C(COC(=O)/C=C/c1ccc(C(F)(F)F)cc1)NC(=O)NCc1ccco1 | -17% | x | -27% | x | x | -14%
CCC(=O)OCC(=O)[C@@]1(OC(=O)CC)[C@@H](C)C[C@@H]2[C@H]3CCC4=CC(=O)C=C[C@]4(C)[C@@]3(F)[C@@H](O)C[C@@]21C | x | -7 | x | x | 12 | x
O=C(CN1C(=O)NC2(CCOc3ccccc32)C1=O)c1ccc(F)cc1 (centres undefined) | -21% | x | u | x | x | -15%
O=C(Nc1ccc(C(=O)NN2C(=O)c3ccccc3C2=O)cc1)c1ccccc1 | -1% | -4 | 88% | x | -4 | 27%
CC(Oc1ccccc1)C(=O)Nc1cccc(-c2cn3cccnc3n2)c1 (centres undefined) | 3% | x | x | x | x | x
Cc1oc(-c2ccc(Cl)cc2)nc1CN1CCC(C(=O)N2CCN(Cc3ccccc3)CC2)CC1 | 0% | -6 | 34% | -6% | -5 | x
Cc1nc(-c2cccc(NC(=O)c3ccc(-n4nccc4C)cc3)c2)cs1 | -2% | x | u | x | x | 15%
Cc1ccc(NC(=O)Cc2c[nH]c3ccccc23)cc1S(=O)(=O)N1CCCCCC1 | -17% | -6 | 12µM* | 23% | -1 | 13µM*
CCc1cccc(CC)c1NC(=S)NCCc1c(C)[nH]c2ccccc12 | -4% | -13 | 13µM* | 13% | -3 | 13µM*
C/C(=N\OC(=O)NC1CCCCC1)c1sc(-c2ccccc2)nc1C | -27% | 90 | u | -7% | 25 | 7%
O=C(COC(=O)/C=C/c1ccc(F)cc1)Nc1cccc(S(=O)(=O)N2CCCC2)c1 | 1% | 5 | u | 5% | -5 | -2%
CCn1c(CNC(=O)Cc2ccc(OC)cc2)nnc1SCCOc1ccccc1 | -23% | -19 | u | -4% | -6 | x
Cc1ccc(C(=O)C2=C(O)C(=O)N(CCN3CCOCC3)C2c2ccccn2)o1 (centres undefined) | 45µM* | 19 | x | 6% | -1 | 6%
CCN(C(=O)Cn1nc(Cc2ccncc2)c2ccccc2c1=O)c1cccc(Cl)c1 | -1% | x | x | x | x | x
COc1ccc(C(c2nnnn2CCc2ccccc2)N2CCN(C3CCCC3)CC2)cc1 (centres undefined) | -7% | 60* | -5%[5.75 µM] | -5% | 42* | 8%
Cc1cc(C)cc(-n2nnc(C(=O)NCc3ccco3)c2N)c1 | -14% | 13 | u | -2% | 8 | -21%
CC(=O)c1ccc(NC(=O)COc2ccccc2C(=O)Nc2ccccc2)cc1 | 11% | 49* | -24% | 22% | 13* | u
COc1cccc(Nc2ccc(N3CCCCC3)cc2)c1OC | u | x | 2.3µM* | x | x | 4.7µM*
CCC(CC)c1nnc(NC(=O)c2ccc3c(c2)OCO3)s1 | 0% | 62* | 16% | 21% | 19* | 35%
SMILES | Sm TGR block | Shiga inhibitor | Pf growth 96h | NS1 inh | Cycloheximide cs | Pf growth 48h
C/C=C/c1ccc(OCCCCn2cncn2)c(OC)c1 | 0% | 54* | x | -3% | 34* | 30%
COc1cc(OC)cc(-c2nnc(NC(=O)CCS(=O)(=O)c3ccc(F)cc3)o2)c1 | u | x | -3% | x | x | u
CCCCC(=O)N/C(N)=N/c1nc2ccccc2o1 | 15% | 36* | 332% | 0% | 43* | 210%
C[C@@H](NCCCc1cccc(C(F)(F)F)c1)c1cccc2ccccc12 | x | x | 12µM* | x | x | 7.6µM*
Nc1c(N(Cc2ccco2)C(=O)COc2ccccc2Cl)c(=O)[nH]c(=O)n1Cc1ccccc1 | 50µM* | x | -20% | x | x | u
Cc1cc(C)cc(NC(=O)Nc2cccnc2)c1 | 5% | 20 | 13% | 1% | 15 | u
CCc1ccc(CNC(=O)C(C)n2ccc3cc(S(=O)(=O)N4CCCCCC4)ccc32)cc1 (centres undefined) | 0% | x | x | x | x | x
Cc1cc(C)n(-c2nnc3c4ccccc4n(C)c3n2)n1 | 8% | 113* | 47% | -30% | 44* | 88%
CC1=C(C#N)C(=O)N(C2CCS(=O)(=O)C2)C(=O)/C1=C\c1ccc(C)o1 (centres undefined) | 16µM* | -14 | 46% | 7% | -1 | 59%
O=C(N/N=C/c1ccco1)c1ccccc1OCc1ccccc1Cl | -6% | -30 | -11% | -33% | 19* | 9%
CC(C)C[C@H](NC(=O)c1nc[nH]c1C(=O)N[C@@H](CCCCNC(=O)OC(C)(C)C)C(=O)OC(C)(C)C)C(=O)OCc1ccccc1 | 23% | 7 | 3.3µM* | u | 8 | u
Cc1cccc(Cn2c(SCc3ccc(C(=O)NC4CCCC4)cc3)nc3cccnc32)c1 | 22% | x | x | x | x | x
CCC(=O)Nc1ccc(C(=O)COC(=O)Cc2ccsc2)cc1 | -2% | x | u | x | x | u
O=C(NNC(=O)c1sc2ccccc2c1Cl)Nc1ccc(Cl)cc1 | 21% | 2 | 6% | 19% | 7 | 7%
O=C(NNC(=S)Nc1ccc(Cl)cc1Cl)c1cccnc1 | -2% | x | u | x | x | 69%
COc1ccc(C(=O)c2sc3nc(-c4ccccc4)ccc3c2N)cc1OC | 0% | -16 | u | 7% | -3 | 7%
Cc1ccc2c(CNCCc3ccco3)c(C(=O)O)n(Cc3ccc(F)cc3)c2c1 | 40µM* | x | x | x | x | x
COCCCn1c(C2CCCCC2)nc2oc3cc(OC)ccc3c(=O)c2c1=O | -6% | 22 | 0.93µM* | 8% | -2 | u
O=C(CCn1cnc2ccccc2c1=O)Nc1nc(-c2ccc(Br)cc2)cs1 | 0% | 21 | 9.3µM* | 7% | 2 | -5%
O=C(NC1=NCCS1)c1nc(-c2ccccc2)n(-c2ccccc2)n1 | -3% | -6 | 24% | -3% | -2 | 16%
Cc1cc(C)cc(NC(=O)C(=O)NCC(c2ccc3c(c2)OCO3)N2CCOCC2)c1 (centres undefined) | -1% | x | x | x | x | x
